According to PubChem BioAssay AID1159580 (chemical genetic matrix, 2015):
Out of some 5,500 compounds screened, about 2,000 (36%) were called active. Another 18% or so got no clear call; they are omitted. Rule as the data show it: active = normalized growth mostly below about 0.91 (no sharp cut-off); inconclusive = no clear call, values can overlap the other calls; inactive = mostly above about 0.92. This is one part of the list.

Experiment: chemical genetic growth profiling, strain panel (AID 1159580);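 also: tested at 20 µM; growth read once vehicle control cultures reached saturation at 30 °C; 1 = growth at the plate median or of vehicle wells; lower values mean less growth of the strain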
Conditions: S. cerevisiae deletion strains, growth OD

Measured: normalized growth

CC(C)N(C(=O)CCl)c1ccccc1
active: locus YDR392W, strain spt3, stronger effect = lower value 0.649 | locus YJL129C, strain trk1, stronger effect = lower value 1.23 [resistant]
inactive: locus YAL013W, strain DEP1, stronger effect = lower value 1.03 | locus YAL021C, strain ccr4, stronger effect = lower value 1.03 | locus YAL026C, strain drs2, stronger effect = lower value 1.04 | locus YAL030W, strain snc1, stronger effect = lower value 1.02 | locus YBL061C, strain skt5, stronger effect = lower value 1.01 | locus YBR009C, strain hhf1, stronger effect = lower value 0.949 | locus YBR021W, strain FUR4, stronger effect = lower value 1.07 | locus YBR023C, strain chs3, stronger effect = lower value 1.02 | locus YBR171W, strain sec66, stronger effect = lower value 1.01 | locus YBR229C, strain ROT2, stronger effect = lower value 1.02 | locus YBR231C, strain swc5, stronger effect = lower value 0.991 | locus YBR279W, strain paf1, stronger effect = lower value 0.993 | locus YCL011C, strain gbp2, stronger effect = lower value 1.01 | locus YCL016C, strain dcc1, stronger effect = lower value 1.01 | locus YCL029C, strain bik1, stronger effect = lower value 1.02 | locus YCL061C, strain MRC1, stronger effect = lower value 1.02 | locus YCL069W, strain vba3, stronger effect = lower value 1.01 | locus YCR088W, strain abp1, stronger effect = lower value 1.03 | locus YDL005C, strain med2, stronger effect = lower value 1.04 | locus YDL035C, strain GPR1, stronger effect = lower value 1.04 | locus YDL040C, strain nat1, stronger effect = lower value 1 | locus YDL074C, strain BRE1, stronger effect = lower value 1.05 | locus YDL101C, strain DUN1, stronger effect = lower value 1.02 | locus YDL134C, strain PPH21, stronger effect = lower value 1.02 | locus YDL185W, strain tfp1, stronger effect = lower value 1.02 | locus YDL192W, strain arf1, stronger effect = lower value 1.01 | locus YDR001C, strain nth1, stronger effect = lower value 1.01 | locus YDR069C, strain doa4, stronger effect = lower value 0.979 | locus YDR101C, strain arx1, stronger effect = lower value 1.02 | locus YDR137W, strain rgp1, stronger effect = lower value 1.08 | locus YDR150W, strain NUM1, stronger effect = lower value 1.03 | locus YDR159W, strain sac3, stronger effect = lower value 1.01 | locus YDR162C, strain NBP2, stronger effect = lower value 1.03 | locus YDR195W, strain ref2 0.917 | locus YDR297W, strain sur2, stronger effect = lower value 1.03 | locus YDR318W, strain mcm21, stronger effect = lower value 1.02 | locus YDR334W, strain swr1, stronger effect = lower value 1.01 | locus YDR335W, strain msn5, stronger effect = lower value 1.01 | locus YDR388W, stronger effect = lower value 1.02 | locus YDR502C, strain sam2, stronger effect = lower value 1.02 | locus YEL003W, strain gim4, stronger effect = lower value 1 | locus YEL037C, strain rad23, stronger effect = lower value 1.01 | locus YEL061C, strain CIN8 (second series), stronger effect = lower value 1.01 | locus YEL061C, strain CIN8, stronger effect = lower value 1.02 | locus YER015W, strain faa2, stronger effect = lower value 0.997 | locus YER016W, strain bim1, stronger effect = lower value 1.01 | locus YER110C, stronger effect = lower value 1.03 | locus YER111C, strain swi4, stronger effect = lower value 1.02 | locus YER155C, strain BEM2 (second series), stronger effect = lower value 1.01 | locus YER155C, strain BEM2, stronger effect = lower value 1.03 | locus YER167W, strain BCK2, stronger effect = lower value 1.03 | locus YFR010W, strain ubp6, stronger effect = lower value 0.985 | locus YGL078C, strain dbp3, stronger effect = lower value 1.03 | locus YGL086W, strain mad1, stronger effect = lower value 1.02 | locus YGL167C, strain pmr1, stronger effect = lower value 1.01 | locus YGL173C, strain kem1, stronger effect = lower value 1.03 | locus YGL227W, strain vid30, stronger effect = lower value 1.01 | locus YGL240W, strain doc1, stronger effect = lower value 0.977 | locus YGL248W, strain PDE1, stronger effect = lower value 1.04 | locus YGL253W, strain hxk2, stronger effect = lower value 0.941 | locus YGR078C, strain PAC10, stronger effect = lower value 1.02 | locus YGR135W, strain pre9, stronger effect = lower value 1.01 | locus YGR229C, strain SMI1, stronger effect = lower value 1.05 | locus YGR252W, strain gcn5, stronger effect = lower value 0.958 | locus YHR013C, strain ard1, stronger effect = lower value 0.881 | locus YHR027C, strain rpn1, stronger effect = lower value 1.01 | locus YHR030C, strain SLT2, stronger effect = lower value 1 | locus YHR079C, strain IRE1 (second series), stronger effect = lower value 1.02 | locus YHR094C, strain hxt1, stronger effect = lower value 1.01 | locus YHR129C, strain ARP1, stronger effect = lower value 1.04 | locus YHR142W, strain chs7, stronger effect = lower value 1.01 | locus YHR200W, strain rpn10, stronger effect = lower value 1.02 | locus YIL066C, strain RNR3, stronger effect = lower value 1.01 | locus YIL073C, strain SPO22, stronger effect = lower value 0.961 | locus YIL125W, strain kgd1, stronger effect = lower value 1.03 | locus YIR030C, strain dcg1, stronger effect = lower value 1.02 | locus YJL092W, strain hpr5, stronger effect = lower value 1.03 | locus YJL095W, strain BCK1 (second series), stronger effect = lower value 1.01 | locus YJL095W, strain BCK1, stronger effect = lower value 1.02 | locus YJL115W, strain asf1, stronger effect = lower value 1.03 | locus YJL134W, strain LCB3, stronger effect = lower value 1.03 | locus YJL154C, strain vps35, stronger effect = lower value 1.02 | locus YJL164C, strain tpk1, stronger effect = lower value 0.999 | locus YJL166W, strain qcr8, stronger effect = lower value 0.955 | locus YJL168C, strain set2, stronger effect = lower value 1 | locus YJL187C, strain SWE1 (second series), stronger effect = lower value 1.02 | locus YJL187C, strain SWE1, stronger effect = lower value 1.02
